The values that follow come from PubChem BioAssay AID626 (Vanderbilt High Throughput Screening Facility, 2007).

Each structure is given as a SMILES string. About 1,900 (3%) of roughly 64,000 compounds were called active. The entries come from a sample that favours actives as a whole. Values without a mark were called inactive.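 How the source made its calls: active means fluorescence rise, raw or as B-score row- and column-corrected plate score, outside the 99.7% band of its plate's samples, either direction; inactive means the rest.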

The assay deals with Muscarinic acetylcholine receptor M1. Briefly: M1 muscarinic receptor agonists, primary screen, CHO-M1 cells, Fluo-4 calcium, agonist mode (AID 626). The conditions noted are these: Fluo-4 calcium fluorescence, at 10 µM, hits give high values.
For `O=C(c1cc2nc(-c3ccccc3)cc(-c3ccccc3)n2n1)N1CCC2(CC1)OCCO2`, the B-score was 6.7 (active).

`Cc1ccc(P(=S)(c2ccc(C)o2)N2CCOCC2)o1`: the B-score is 0.695. Take `Cn1c(C(=O)N2CCC(C(=O)N3CCC4(CC3)OCCO4)CC2)cc2sccc21`: the B-score is -0.378. The result for `Cc1cccc(-n2c(C)nc3cc(C(=O)N4CCC5(CC4)OCCO5)ccc32)c1` reads -0.0322; that for `O=C(c1cc(-c2ccncc2)nc2ccccc12)N1CCC2(CC1)OCCO2`, 0.114.
